GRP78 ERSR act = induces the endoplasmic reticulum stress response in human glioma cells. Potency, µM, for inactives: at the top dose activation, hits mostly activators. U87-MG GRP78 promoter luciferase reporter, 16 h. 0.02% of 420,000 active; active means well fitted activation curve with a large enough effect; inconclusive means small, poorly fitted or top-dose-only effect; inactive means no such curve, though single readings can be large or run the other way; further: potency means the concentration at half of the fitted maximal effect; series mostly up to about 76 µM; % of control where 0% means no effect; nearly all actives have a fitted effect of over 35% in size
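Stably transfected U87-MG glioma cells carrying a GRP78-based luciferase sensor; 16 h compound incubation. Luminescence end-point read 10 min after Bright-Glo addition at room temperature.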
TRPML1 agonist = human mucolipin-1 channel agonism. Q9GZU1. TRPML1-expressing cells, Ca2+ dye fluorescence, FDSS. activation, % (no concentration beside the values). 0.12% of 410,000 active; in the data active means activation above about 50%; inconclusive means mostly about 30% to 49%; further: 0% is about no effect
Target sequence (Q9GZU1 whole entry, looked up): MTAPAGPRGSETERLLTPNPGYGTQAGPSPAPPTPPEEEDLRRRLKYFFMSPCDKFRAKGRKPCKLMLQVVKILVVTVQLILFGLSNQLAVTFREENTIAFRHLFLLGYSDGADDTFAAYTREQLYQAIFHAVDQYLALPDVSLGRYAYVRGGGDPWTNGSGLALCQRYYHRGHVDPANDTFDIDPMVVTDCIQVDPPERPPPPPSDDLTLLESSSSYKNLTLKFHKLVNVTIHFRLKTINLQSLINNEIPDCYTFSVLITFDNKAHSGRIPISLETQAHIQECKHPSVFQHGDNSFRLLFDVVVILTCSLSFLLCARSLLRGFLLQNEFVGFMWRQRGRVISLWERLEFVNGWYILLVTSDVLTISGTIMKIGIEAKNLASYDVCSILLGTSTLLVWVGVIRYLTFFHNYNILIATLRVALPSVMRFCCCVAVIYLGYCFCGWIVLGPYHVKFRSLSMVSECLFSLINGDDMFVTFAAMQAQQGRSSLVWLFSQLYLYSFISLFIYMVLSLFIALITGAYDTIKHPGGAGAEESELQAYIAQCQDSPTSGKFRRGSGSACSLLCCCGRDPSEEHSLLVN
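Tet-induced TRPML1-DL cells, 1,500 per well, cultured overnight, were loaded with a no-wash Ca2+ dye for 45–90 min. Calcium fluorescence was recorded on the FDSS for 110 s after compound addition, before the EC80 agonist (4 uM 54-4) was added.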
KCNH2 3.1 inh = inhibitors of human KCNH2 3.1 potassium channel isoform. U2OS KCNH2 3.1, thallium flux FluxOr; hits give low values. activity change, % (tested at about 1.8 µM). 0.95% of 340,000 active. AID 720553;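 active means maximum activity change below -70%; inconclusive means maximum activity change from -70% to -50%; inactive means maximum activity change above -50%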;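 further: thallium influx rate constant from kinetic fluorescence after stimulation buffer; on the % scale 0 is the no-effect control and ±100 the full control effect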
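U2OS cells transduced with KCNH2 3.1 mutant virus (1.77 x 10^8 /mL, 4 h), plated overnight at 37 C, loaded 45 min with FluxOr dye plus Red40 quencher. Thallium flux rate constant from kinetic reads after stimulation buffer, normalised to controls.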
TRPML1 blocker = blocks the human TRPML1 channel | activity change, negative = inhibition, % (test concentration not listed) | TRPML1-inducible cells, Ca2+ dye fluorescence, FDSS; hits give low values; inhibition of EC80 agonist-evoked calcium signal | AID 624415 | Q9GZU1 | 0.02% of 390,000 active; in the data active means activity change below about -50%; inconclusive means between about -30% and that limit;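 further: stimulus is agonist 54-4 at its EC80 concentration; on the % scale 0 is the no-effect control and ±100 the full control effect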
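Calcium fluorescence in TRPML1-DL cells induced overnight with Tet: a 110 s read after compound pin addition, then a 110 s antagonist read after challenge with 54-4 at 4 uM final (EC80).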
hERG WT inh = blocks the wildtype human KCNH2 potassium channel; Q12809; U2OS, BacMam KCNH2, thallium flux FluxOr; hits give low values; activity change, % at 1.84 µM; 0.37% of 340,000 active;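 active means maximum activity change below -70%; inconclusive means maximum activity change between -70% and -50%; inactive means maximum activity change above -50%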; further: on the % scale 0 is the no-effect control and ±100 the full control effect
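U2OS cells were transduced with wild-type KCNH2 virus (2.03 x 10^8 / mL) for 4 h at room temperature, then cultured overnight at 37 C. Thallium flux was read with FluxOr dye. Rate constants were normalized to DMSO controls.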
TSG101-PTAP inh = blocks PTAP/TSG101 interaction to inhibit HIV-1 budding | AID 493005 | Fluorescence polarization, FITC-PTAP peptide / Tsg101 binding | 340,000 tested, under 10 active | Potency, µM (top dose mostly 115 µM), for the others: at the top dose activity change, negative = inhibition, hits mostly inhibitors; active means well fitted inhibition curve with a large enough effect in the main read-out, with a control signal flat, not every such curve was filed as active; inconclusive means small, poorly fitted or top-dose-only effect, or effect the other way, or a change in a side signal; inactive means no such curve, though single readings can be large or run the other way; further: potency means the concentration at half of the fitted maximal effect; % of control where 0% means no effect
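Fluorescence anisotropy tracks displacement of a FITC-tagged PTAP peptide (50 nM) from the Tsg101 binding domain (10 uM), following a 20 min room-temperature incubation at pH 7.5.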
An asterisk follows results filed as active; i = inactive; ? = inconclusive; . = not tested or not shown; + = active, no number. The list is not random: actives were taken first. Their share in the collection is about 1%.

SMILES | GRP78 ERSR act | TRPML1 agonist | KCNH2 3.1 inh | TRPML1 blocker | hERG WT inh | TSG101-PTAP inh
CC(C)(C)OC(=O)[C@H](Cc1ccccc1)NC(=O)c1nc[nH]c1C(=O)NCc1ccccc1 | -6% | 0 | -107* | -11 | 0 | 0%
COc1ccc(-n2c(CNC(=O)c3ccc(OC)cc3OC)nnc2SC)cc1 | -2% | . | . | . | . | .
O=C(Nc1ccc(F)cc1)C(c1ccccc1)N1CCN(S(=O)(=O)c2ccc3ccccc3c2)CC1 (stereo not drawn) | -1% | 2 | -28 | 7 | 4 | 0%
CC(C)c1c(C(=O)NCC2(N3CCCCC3)CCCC2)cnn1-c1nccc(-c2ccco2)n1 | 1% | . | . | . | . | .
COc1ccccc1N1CCN(c2nc(CNC(=O)C3CC34CCCC4)nc3ccccc23)CC1 (stereo not drawn) | -6% | . | . | . | . | .
Cc1cccc(C(=O)NC2CC3CCCC(C2)N3S(=O)(=O)c2ccccc2)c1 (stereo not drawn) | -2% | 2 | -72* | -7 | ? | -1%
CCOc1ccc(NC(=O)NCCN2CCN(c3cccc(C)c3C)CC2)cc1 | -3% | -1 | -89* | -2 | 36 | -2%
Cc1cc(/C=C2\SC(=S)N(Cc3ccco3)C2=O)c(C)n1-c1ccccc1 | 2% | 8 | -23 | -11 | -81* | -21%
Cc1ccc(/C(N)=N/OC(=O)c2cccs2)cc1 | -4% | 1 | -185* | 76 | -176* | -2%
O=C(CN1CCN(C(=O)c2cccc(-n3cnnn3)c2)CC1)Nc1ccccc1Cl | -4% | 1 | -73* | 23 | -38 | -3%
COc1ccc(S(=O)(=O)NCc2nc(N3CCCC3)c3cccc(C)c3n2)cc1OC | -1% | . | . | . | . | .
O=C(NCCc1nnc2n1CCN(Cc1ccsc1)CC2)c1ccc(F)cc1 | -5% | . | . | . | . | .
Cc1nc(N2CCN(c3ccccn3)CC2)c2c(C)c(C(=O)Nc3c(C)cc(Br)cc3C)sc2n1 | -3% | 0 | -80* | -2 | 1 | 0%
COc1cc(=O)n2c(c1C(=O)N(C)Cc1nonc1C)CCN(Cc1c(F)cccc1F)CC2 | -5% | . | . | . | . | .
CSc1ccccc1C(=O)C1CCCN(Cc2c(C)n(C)n(-c3ccccc3)c2=O)C1 (stereo not drawn) | 2% | 1 | -188* | -8 | -150* | -14%
CCCC(=O)OCC(=O)Nc1cc([N+](=O)[O-])ccc1OC | 1% | -1 | 8 | 9 | i | -1%
O=C(O)c1ccc(-n2c(/C=C\c3ccc(O)cc3)nc3ccccc3c2=O)cc1 | -4% | 4 | . | 54 | . | .
COc1ccc(S(=O)(=O)NCCC(=O)NCc2ccc(F)cc2)cc1 | -3% | 0 | -80* | -2 | 45 | -3%
CCn1c(-c2ccccc2F)nc2cc(NC(C)=O)cc(C(=O)N3CCNC(=O)C3CC(=O)OC)c21 (stereo not drawn) | -2% | . | . | . | . | .
COc1cccc(CNC(=O)c2c(OC)cc(=O)n3c2CCN(C(=O)C2=C(C)OCCO2)CC3)c1 | 18% | . | . | . | . | .
COc1ccccc1C1CN(Cc2c(C)nc3sccn23)Cc2ccccc2O1 (stereo not drawn) | -2% | . | . | . | . | .
O=C(Nc1ccc(Br)cn1)c1ccc2ccccc2c1 | -4% | -1 | 8 | -2 | -10 | 0%
CCOc1ccc(N2CC(O)(c3cccs3)[N+]3=C2CCCC3)cc1 (stereo not drawn) | -3% | 1 | -102* | -18 | ? | -5%
CCCCn1c(O)c(/C=C/C=C/C=Nc2ccccc2)sc1=S | ? | 2 | -40 | -16 | -3 | 1%
CCN(CC(=O)Nc1c(F)cccc1F)C(=O)c1cc(C)nc2ccccc12 | -1% | -1 | 5 | 0 | -72* | 2%
SMILES | GRP78 ERSR act | TRPML1 agonist | KCNH2 3.1 inh | TRPML1 blocker | hERG WT inh | TSG101-PTAP inh
C[C@@H]1[C@H](c2ccccc2)OCCS(=O)(=O)N1Cc1cccc(C(F)(F)F)c1 | -2% | 0 | . | . | . | .
CC(=O)NCCC(=O)Nc1cc(S(=O)(=O)N2CCOCC2)ccc1Oc1ccccc1 | 1% | 0 | -2 | 18 | -74* | 1%
Cc1ccc(C)c(NCC(=O)NNC(=S)Nc2ccccc2)c1 | -5% | -1 | 21 | 1 | -75* | 0%
Cc1ccc(-c2csc3nc(SCC(=O)N(C)C)n(Cc4ccccc4)c(=O)c23)cc1 | -6% | 3 | -74* | 63 | 1 | -6%
O=C(CCNC(=O)c1ccccc1)OCN1C(=O)c2ccccc2C1=O | -2% | -1 | -73* | 2 | -1 | -4%
O=C(c1ccc2c(c1)OCO2)C1CCCN(Cc2ccc3cccc(F)c3n2)C1 (stereo not drawn) | -2% | -1 | -101* | 20 | -25 | 0%
CC(C)(C)OC(=O)N1CCC(c2c(C(=O)N3CCC(c4ccccc4)C3)cnn2-c2cccc(Cl)c2)CC1 (stereo not drawn) | -1% | 57* | . | -10 | . | .
COc1cccc(N(CC(=O)NCC2CCCO2)C(=O)CNS(=O)(=O)c2ccccc2)c1 (stereo not drawn) | -1% | 0 | -70* | -16 | -8 | -12%
COc1cccc(-c2onc3ccc(C(C)=O)cc23)c1 | 5% | 4 | 8 | -16 | 4 | -4%
Cc1cc(-c2ccnc(-n3ncc(C(=O)NCC4COCCO4)c3C)n2)c(C)s1 (stereo not drawn) | 12% | . | . | . | . | .
Cc1oc(-c2ccccc2NC(=O)C2CCCO2)nc1CNC(=O)c1[nH]c2c(C)ccc(C)c2c1C (stereo not drawn) | -5% | . | . | . | . | .
CCCCCCN1C=C/C(=C\C=C(C#N)C#N)c2ccccc21 | -1% | 2 | -105* | 37 | -148* | 1%
CCc1c(C)nc(SC/C=C/c2ccccc2)[nH]c1=O | 3% | 2 | -120* | 2 | -3 | -4%
Cc1cc(Cl)ccc1OCC(O)CNCCc1ccc(S(N)(=O)=O)cc1 (stereo not drawn) | 0% | 7 | -98* | 9 | ? | -10%
COc1ccc(N2CCN(Cc3nc(N)nc(Nc4ccccc4OC)n3)CC2)cc1 | -2% | 2 | -27 | 7 | -7 | 1%
Cc1cccc(N2CCN(CC(O)COCc3cccs3)CC2)c1C (stereo not drawn) | -3% | 3 | -98* | 35 | -80* | 1%
Cc1ccc(C(CC(=O)N2CCCCC2)c2ccccc2)c(O)c1C (stereo not drawn) | -2% | 3 | -24 | -15 | 4 | 1%
CCCCN(C(=O)c1ccc(S(=O)(=O)N(C)C)cc1)c1ccccc1 | -1% | 81* | 3 | -12 | -4 | -4%
O=C(NCCc1nnc2n1CCN(CC1CC=CCC1)CC2)c1ccc(F)cc1 (stereo not drawn) | -5% | . | . | . | . | .
CN1C(=CC=C2C=C(I)C(=O)C(I)=C2)C(C)(C)c2ccccc21 | -1% | 16 | -12 | -5 | 17 | ?
